The panel holds about 83,000 compounds, 20% with a hit somewhere; the sample as a whole holds those more often.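 Activity criterion: percent growth below 10, measured after cells in 96-well plates were exposed to a single compound concentration for 48 hours.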 Values without a mark were called inactive. The source made the active and inactive calls.
What was measured:
Assay in all cases: NCI-60 one-dose screen, 48 h (100 = growth as untreated, 0 = no growth, -100 = all killed)
Conditions in all cases: 10 µM unless noted
DU-145 prostate = system: DU-145 prostate
K-562 leukemia = system: K-562 leukemia
MALME-3M melanoma = system: MALME-3M melanoma
MDA-MB-231 breast = system: MDA-MB-231 breast
RXF 393 renal = system: RXF 393 renal
SF-268 CNS = system: SF-268 CNS
SF-295 CNS = system: SF-295 CNS
SF-539 CNS = system: SF-539 CNS
UACC-257 melanoma = system: UACC-257 melanoma
M14 melanoma = system: M14 melanoma

Row | Structure (SMILES) | growth (DU-145 prostate) | growth (K-562 leukemia) | growth (MALME-3M melanoma) | growth (MDA-MB-231 breast) | growth (RXF 393 renal) | growth (SF-268 CNS) | growth (SF-295 CNS) | growth (SF-539 CNS) | growth (UACC-257 melanoma) | growth (M14 melanoma)
1 | O=C(/C=C/c1ccccc1)c1ccc(Nc2nc(Nc3ccc(F)cc3)nc(Nc3ccc(Cl)cc3)n2)cc1 | 97.7% | 70.9% | 109% | 81.5% | 134% | 88.1% | 69.3% | 97.2% | 110% | 81.2%
2 | C=C1CC[C@@H]2[C@](C)(COC(C)=O)[C@H](OC(C)=O)CC[C@@]2(C)[C@@H]1CC(Nc1ccc(S(=O)(=O)NC(C)=O)cc1)C1=CCOC1=O (stereo not given in full) | 0.37% (active) | 4.81% (active) | -43.6% (active) | -38.7% (active) | -75.8% (active) | 6.72% (active) | 58.4% | -76.7% (active) | -10.6% (active) | -35.1% (active)
3 | Oc1c(CN2CCOCC2)cc(COCc2ccccc2)c2cccnc12 | 38% | 14.8% | 21.2% | 43.1% | 58.5% | 23.7% | 30.8% | 4.65% (active) | -9.19% (active) | 12%
4 | CCN(CC)CCN1C(=O)c2cccc3c(/C=C/CN4C(=O)c5cccc6cccc(c56)C4=O)ccc(c23)C1=O | 106% | 19.7% | 91.9% | 95.5% | 74.2% | 93.5% | 108% | 92.5% | 109% | 105%
5 | C=CCN1C(=O)c2cccc3c(N4CCOCC4)ccc(c23)C1=O | 10.3% | 9.78% (active) | -3.28% (active) | 23.9% | -29.9% (active) | -23.9% (active) | 2.87% (active) | 0.495% (active) | -3.63% (active) | 0.387% (active)
6 | Cc1nc2sc(C(=O)Nc3cccc(Br)c3C)c(N)c2cc1C(O)c1ccccc1 (stereo not given) | 6.13% (active) | 6.3% (active) | 56.9% | 3.16% (active) | 37.9% | 16.3% | 20.5% | 1.41% (active) | 52% | 9.77% (active)
7 | C=C(CNCCO)[C@@H]1CC[C@]2(CO)CC[C@]3(C)[C@H](CC[C@@H]4[C@@]5(C)CCC(N)C(C)(C)[C@@H]5CC[C@]43C)[C@@H]12 (stereo not given in full) | 53% | -43.3% (active) | -75.1% (active) | 2.59% (active) | 50.4% | 33.1% | 46.5% | -6.75% (active) | -81.5% (active) | -70.2% (active)
8 | O=C(N/N=C/c1cc(Cl)ccc1O)c1ccccc1Nc1ccnc(C(F)(F)F)c1 | 25.8% | 89.3% | -18.7% (active) | 50.4% | 58.3% | 18.3% | 28.9% | -4.43% (active) | 42.8% | 23.6%
9 | c1ccc2c(c1)CCCc1nnc3nc4ccccc4n3c1-2 | 39.9% | 31.4% | 53.5% | 38.5% | 46.7% | 44.5% | 30.7% | 69.5% | 37.6% | 28.3%
10 | COc1ccc(NC(=O)Nc2ccc(OCCCCCC(=O)NO)cc2)cc1 | 106% | 88.3% | 97.5% | 105% | 98.3% | 101% | 109% | 103% | 73.4% | 95.3%
11 | COC(=O)C(Cc1ccccc1)NC(=O)c1ccc(NC(=O)c2[nH]c(C)c(Cl)c2Cl)c(OC(C)C)c1 (stereo not given) | 77.6% | 42.1% | 71.4% | 66.3% | 128% | 86.4% | 87.5% | -17.9% (active) | 101% | 51.3%
12 | COc1cccc(Nc2ncnc3cc(NC(=O)CCl)ccc23)c1 | -74% (active) | -9.78% (active) | -85.3% (active) | -69.4% (active) | -90.2% (active) | -57.5% (active) | -19% (active) | -89.1% (active) | 14% | -78.4% (active)
13 | CC(C)(C)n1cc(-c2ccnc(NCCNS(=O)(=O)c3ccc(O)cc3)c2)c(-c2cccc(O)c2)n1 | 106% | 56.1% | 96.9% | 111% | 108% | 94.4% | 101% | 95.3% | 99.1% | 110%
14 | O=C(N=Nc1c(O)[nH]c2ccccc12)Nc1ccc(F)cc1 | 105% | 85% | 97.6% | 94% | 110% | 104% | 95% | 94.9% | 93.9% | 99.7%
15 | COc1ccc(-c2cc(-c3ccccc3)nc(N3CCN(CCNc4ccnc5cc(Cl)ccc45)CC3)n2)cc1 | -33.4% (active) | 0.988% (active) | -87.7% (active) | -82.4% (active) | -34.7% (active) | -15.1% (active) | 82.7% | -40% (active) | -84.5% (active) | -70.9% (active)
16 | Oc1c(CN2CCCC2)cc(CSCc2ccccc2)c2cccnc12 | 22.6% | 11% | -2.43% (active) | 26.4% | 31.3% | 11.9% | 5.5% (active) | -26.2% (active) | -16.7% (active) | -3.2% (active)
17 | Cc1nc2ccccc2c(/C=C/c2ccccc2)c1C(=O)/C=C/c1ccccc1 | 12.6% | 9.41% (active) | 37.5% | 29.8% | 21.1% | 40.2% | 45.8% | 8.18% (active) | 9.71% (active) | 22.5%
18 | CC1(C)[C@@H](O[C@@H]2OC[C@@H](O[C@@H]3O[C@H](CO)[C@@H](O)[C@H](O)[C@H]3O[C@@H]3OC[C@@H](O)[C@H](O)[C@H]3O)[C@H](O)[C@H]2O[C@@H]2O[C@H](CO)[C@@H](O)[C@H](O)[C@H]2O)CC[C@]2(C)[C@H]3CC[C@]45OC[C@@]6(CC[C@](C)(C=O)C[C@H]64)[C@H](O)C[C@@]5(C)[C@]3(C)CC[C@@H]12 | -82.1% (active) | -18% (active) | -79.8% (active) | -59.5% (active) | -77.2% (active) | -55.1% (active) | -89% (active) | -22.6% (active) | -87.1% (active) | -85% (active)
19 | CC1(C)C(N)=Nc2cc(OCCCN3Cc4ccccc4C3)c(OCC3CC3)cc21 | 93.8% | 38.8% | -14% (active) | 49.1% | 69.3% | 80.2% | 78.3% | 70.3% | 1.23% (active) | -45.1% (active)
20 | N#Cc1nc(-c2ccccc2)oc1S(=O)(=O)N1CCN(c2ccc(F)cc2)CC1 | 98.8% | 3.68% (active) | 51.8% | 83.8% | 89.8% | 88.8% | 105% | 101% | 86.8% | 53.5%
21 | Cc1c(CN)cc(-c2ccc(Cl)cc2)n1-c1ccccc1 | 89.2% | 66.1% | 107% | 87.1% | 84.6% | 86.4% | 87.7% | 93.7% | 91.1% | 82.8%
22 | CN1CCN(C(=O)[C@@]2(C)CC[C@]3(C)CC[C@]4(C)C(=CC[C@@H]5[C@@]6(C)CCC(=O)NC(C)(C)[C@@H]6CC[C@]54C)[C@@H]3C2)CC1 | 86.7% | 16% | 19.8% | 61.1% | 35% | 63.1% | 90.5% | 43.9% | -12.9% (active) | 0.579% (active)
23 | Cn1c2c(c3ccc(Cl)c(Cl)c31)C(C#N)C(C)(C)NC2=O (stereo not given) | 106% | 74.5% | 90.4% | 81.1% | 76.4% | 99.6% | 76.1% | 86.2% | 77.4% | 90.3%
24 | Cc1cccc(Oc2ccc(Nc3ncnc4ccc(NC(=O)CN5CCN(C)CC5)cc34)cc2Cl)c1 | 33.2% | -6.17% (active) | -72.6% (active) | -47.2% (active) | -65.6% (active) | 42% | 63.9% | -77.1% (active) | -66.4% (active) | -72.7% (active)
25 | N=C(N)c1ccc(-c2ccc(-c3cc(Cl)cc(Cl)c3)s2)nc1 | 1.39% (active) | -4.72% (active) | 78.6% | 61.1% | 90.3% | 88.4% | 57.1% | 57.2% | 106% | 79.5%
